# Values without a mark were called inactive.
# System: Vero E6 infected with SARS-CoV-2
# Assay: inhibition of SARS-CoV-2 cytopathic effect; higher = more antiviral protection, active = above 15
# Conditions: 833.33 nM; 48 h
row,SMILES,inhibition of SARS-CoV-2 cytopathic effect [%]
1,CCCOc1ccc2[nH]c(NC(=O)OC)nc2c1 [oxibendazole],-2.39
2,O=C(O)C(Cl)Cl [dichloroacetate],0.22
3,O=C(O)c1ccc(OCCn2ccnc2)cc1 [dazoxiben],-0.21
4,C[C@@H](NCc1cc(Br)cc2nc(O)c(O)nc12)P(=O)(O)O,-1.72
5,CC[C@H](C)[C@H](N)C1=N[C@H](C(=O)N[C@@H](CC(C)C)C(=O)N[C@H](CCC(=O)O)C(=O)N[C@H](C(=O)N[C@H]2CCCCNC(=O)[C@H](CC(N)=O)NC(=O)[C@@H](CC(=O)O)NC(=O)[C@H](Cc3cnc[nH]3)NC(=O)[C@@H](Cc3ccccc3)NC(=O)[C@H]([C@@H](C)CC)NC(=O)[C@@H](CCCN)NC2=O)[C@@H](C)CC)CS1 [bacitracin],-1.54
6,CCOc1ccc(NC(=S)N2CCC(C(O)(c3ccccc3)c3ccccc3)CC2)cc1,-3.52
7,CCN1CCN(Cc2ccc(-c3cc4c(N[C@H](C)c5ccccc5)ncnc4[nH]3)cc2)CC1,-10.4
8,C[C@](O)(COc1ccc(C#N)cc1)C(=O)Nc1ccc(C#N)c(C(F)(F)F)c1 [ostarine],-1.16
9,COc1ccc2c(c1)C(C(=O)N(Cc1ccc(N(C)C)cc1)c1ccc(C(C)C)cc1)CCC2 (stereo not given),1.87
10,CCS(=O)(=O)CCn1c([N+](=O)[O-])cnc1C [tinidazole],4.13
11,CCOc1ccccc1OC(c1ccccc1)C1CNCCO1 (stereo not given) [reboxetine],-0.58
12,CCNC(=O)CCC/C=C\C[C@@H]1[C@@H](/C=C/[C@@H](O)CCc2ccccc2)[C@H](O)C[C@@H]1O [bimatoprost],-0.88
13,CCOC(=O)c1ncc2[nH]c3cccc(OC(C)C)c3c2c1C,5.05
14,Cn1c(=O)c2c(ncn2CCOC(=O)C(C)(C)Oc2ccc(Cl)cc2)n(C)c1=O [etofylline-clofibrate],2.56
15,COc1ccc2cc1Oc1ccc(cc1)C[C@H]1c3c(cc4c(c3Oc3cc5c(cc3OC)CCN(C)[C@@H]5C2)OCO4)CCN1C [cepharanthine],-2.66
16,COc1cc(C(=O)N(CC[C@H]2CCCN2C)C/C(C)=C/c2ccccc2F)cc(OC)c1OC (racemic),-0.01
17,CC(C)(C)c1cc(C(C)(C)C)c2c(c1)C(O)(C(F)(F)F)C(=O)O2 (racemic),-0.2
18,O=C(O)Cn1c2c(c3cc(F)ccc31)CN(C(=O)c1cccc3ccccc13)CC2 [setipiprant],-0.82
19,O=c1[nH]c(CCl)nc2sc3c(c12)CCCC3,0.17
20,O=C(Nc1ccc(C(=O)O)c(O)c1)c1ccccc1 [benzoylpas],-0.08

row,SMILES,inhibition of SARS-CoV-2 cytopathic effect [%]
1,C/C(=N\c1ccccc1N)c1c(C)cc(=O)n(O)c1O,3.65
2,CNC(=O)c1c(I)c(C(=O)NCC(=O)Nc2c(I)c(C(=O)O)c(I)c(C(=O)NCCO)c2I)c(I)c(N(C)C(C)=O)c1I [ioxaglic-acid],0.75
3,O=C(O)CCC(=O)OC[C@@H](NC(=O)C(Cl)Cl)[C@H](O)c1ccc([N+](=O)[O-])cc1 [chloramphenicol-sodium-succinate],3.18
4,CC(C)(C#N)c1ccc(N2C(=O)OCc3cnc4ccc(-c5cnc6ccccc6c5)cc4c32)cc1,2.93
5,Cc1ccc2c(-c3ccccc3)nc(=O)n(C(C)C)c2c1 [proquazone],-2.03
6,Cc1cccc(NC(=O)N[C@@H]2N=C(c3ccccc3)c3ccccc3N(C)C2=O)c1,0.31
7,C[C@@H]1CN(c2c(F)c(N)c3c(=O)c(C(=O)O)cn(C4CC4)c3c2F)C[C@H](C)N1 [sparfloxacin],-1.72
8,CO[C@@H]1[C@@H](O[C@@H]2O[C@H](C)[C@@H](O[C@H]3C[C@@](C)(O)[C@@H](OC(=O)CC(C)C)[C@H](C)O3)[C@H](N(C)C)[C@H]2O)[C@@H](CC=O)C[C@@H](C)[C@@H](O)/C=C/C=C/C[C@@H](C)OC(=O)C[C@H]1OC(C)=O [josamycin],-1.73
9,CCN1CCC[C@H]1CNC(=O)c1c(OC)ccc(Br)c1OC [remoxipride],0.51
10,CC(C)CC(=O)N[C@H](C(=O)N[C@H](C(=O)N[C@@H](CC(C)C)[C@@H](O)CC(=O)N[C@@H](C)C(=O)N[C@@H](CC(C)C)[C@@H](O)CC(=O)O)C(C)C)C(C)C [pepstatin],-1.52
11,COc1cc2c(cc1OC)[C@@H](Cc1cc(OC)c(OC)c(OC)c1)[N+](C)(CCCOC(=O)CC/C=C/CCC(=O)OCCC[N+]1(C)CCc3cc(OC)c(OC)cc3[C@H]1Cc1cc(OC)c(OC)c(OC)c1)CC2 (stereo not given in full) [mivacurium],3.32
12,COc1cc2ncnc(Nc3ccc(Cl)cc3F)c2cc1OC,-5
13,Cn1nnc(-c2ccc(-c3ccc(N4C[C@H](CO)OC4=O)cc3F)cn2)n1 [tedizolid],0.43
14,CCc1c(-c2ccccc2)c(-c2ccccc2)nn1-c1ccccc1-c1cccc(OCC(=O)O)c1,0.13
15,COc1cc2c(cc1Cc1cccc(Cl)c1F)c(=O)c(C(=O)O)cn2[C@H](CO)C(C)C [elvitegravir],1.67
16,Cc1ccc2c(c1)[C@]13CCCC[C@@H]1[C@H](C2)N(C)CC3 [dimemorfan],1.02
17,COC(=O)N[C@H](C(=O)N1CCC[C@H]1c1ncc(-c2ccc(-c3ccc(-c4cnc([C@@H]5CCCN5C(=O)[C@@H](NC(=O)OC)C(C)C)[nH]4)cc3)cc2)[nH]1)C(C)C [daclatasvir],-2.47
18,COC(=O)Nc1nc2cc(C(=O)c3ccccc3)ccc2[nH]1 [mebendazole],0.95
19,c1ccc(CN(CC2=NCCN2)c2ccccc2)cc1 [antazoline],-1.01
20,C[C@]12C=CC(=O)C=C1CC[C@@H]1[C@@H]2[C@@H](O)C[C@@]2(C)[C@H]1CC[C@]2(O)C(=O)COC(=O)CCC(=O)O [prednisolone-hemisuccinate],3.76

# Reference: the supplement of paper PMC13380429
